High-throughput results deposited in PubChem by National Center for Advancing Translational Sciences (NCATS).
ALDH1A1 inh = ALDH1A1 (human) enzyme inhibition. Purified ALDH1A1, NADH fluorescence, propionaldehyde substrate. Potency, µM (series often up to 75.3 µM), for the others: top-dose activity, negative = inhibition, actives largely listed as inhibitors. 7.3% of 220,000 active; active = well fitted inhibition curve with a large enough effect, not every such curve was filed as active; inconclusive = small, poorly fitted or top-dose-only effect, or another doubt; inactive = no such curve, though single readings can be large or run the other way;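 note: potency is the fitted concentration of half-maximal effect; plate controls were no enzyme wells and a reference inhibitor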
Target sequence (P00352 whole entry, looked up): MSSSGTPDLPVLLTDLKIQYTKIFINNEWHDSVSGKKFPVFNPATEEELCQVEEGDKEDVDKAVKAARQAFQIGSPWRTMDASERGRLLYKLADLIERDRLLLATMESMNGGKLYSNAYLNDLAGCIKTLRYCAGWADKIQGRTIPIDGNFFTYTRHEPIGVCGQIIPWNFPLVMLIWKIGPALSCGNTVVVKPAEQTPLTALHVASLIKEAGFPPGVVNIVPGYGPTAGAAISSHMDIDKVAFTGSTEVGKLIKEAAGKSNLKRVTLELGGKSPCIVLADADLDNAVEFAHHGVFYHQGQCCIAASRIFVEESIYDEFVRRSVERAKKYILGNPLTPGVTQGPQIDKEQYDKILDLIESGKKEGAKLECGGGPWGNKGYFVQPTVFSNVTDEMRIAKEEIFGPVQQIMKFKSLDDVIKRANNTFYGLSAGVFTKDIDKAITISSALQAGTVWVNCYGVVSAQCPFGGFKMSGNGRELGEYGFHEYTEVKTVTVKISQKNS
aGal spleen mod = alpha-galactosidase A (human) modulation; human spleen homogenate, 4MU-alpha-Gal fluorescence, 40 min; Potency, µM (series often up to 80 µM), for the others: at the top dose activity change, negative = inhibition, usual class: inhibitors; 0.008% of 240,000 active; AID 2107;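 note: potency is the fitted concentration of half-maximal effect; 0% = enzyme with vehicle and -100% = no enzyme basal signal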
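Spleen homogenate 1 ug + cpd (titration) + 4-MU-alpha-D-galactopyranoside 1 mM; 37C 40 min; 50 mM citrate/phosphate pH 5.0, 0.01% Tween-20; stop pH 10; fluorescence 365/440; AC50 via Hill.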
GLA inh pH 4.5 = blocks human alpha-galactosidase A at pH 4.5. purified enzyme, 4-MU-alpha-Gal fluorescence, pH 4.5. 230,000 tested, under 10 active. P06280. activity change, negative = inhibition, % at 105 µM;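 note: 0% = full activity with enzyme and -100% = basal without enzyme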
12-hLO inh = blocks human 12-lipoxygenase activity; Potency, µM (titrated, usually from 57.1 µM), inactives show at the highest dose activity change, negative = inhibition, most hits filed as inhibitors; purified 12-hLO, xylenol orange hydroperoxide absorbance; 0.12% of 150,000 active; note: potency is the fitted concentration of half-maximal effect; nearly all actives have a fitted effect of over 55% in size
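Hydroperoxide output read as Fe(III)-xylenol orange absorbance, 573-to-405 nm ratio, after 30 min reaction with 40 uM arachidonic acid. Enzyme: 150 nM purified human 12hLO, 15 min compound preincubation; 25 mM Hepes pH 7.0, room temperature.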
HPGD block = HPGD (human) dehydrogenase inhibition; purified HPGD, NADH fluorescence kinetic, PGE2 substrate; P15428; Potency, µM, for inactives: at the highest dose activity change, negative = inhibition, usual class: inhibitors; 4.3% of 150,000 active; AID 894; active = well fitted inhibition curve with a large enough effect, not every such curve was filed as active; inconclusive = small, poorly fitted or top-dose-only effect, or another doubt; inactive = no such curve, though single readings can be large or run the other way; note: potency is the fitted concentration of half-maximal effect
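20 nM HPGD preincubated 15 min at room temperature with compound in 50 mM Tris-HCl pH 8, 0.01% Tween 20. Started with 1 mM NAD+ and 30 uM prostaglandin E2; NADH fluorescence (360/450 nm) read 5 times over 30-s intervals, last minus first.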
PNC assembly inh = inhibitors of perinucleolar compartment assembly; PC3M PTB-GFP, PNC prevalence imaging, 16 h; active compounds read low; activity change (PNC), negative = inhibition, % at 10 µM; 3.1% of 140,000 active;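 active = readout at or below -70, meaning at least 70% loss of cells showing the perinucleolar compartment, a nuclear body marking cancer cells; inconclusive = readout between -30 and a set limit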;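 note: plate controls were DMSO wells for no effect and camptothecin positive control wells for full effect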
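Read-out is percentage of cells bearing a perinucleolar compartment, from automated 20x imaging of fixed, Hoechst-stained PC3M PTB-GFP cells. Cells were seeded 4 h, then exposed 16 h to compound (23 nl of library stock) in duplicate plates.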
* hit, by the source's call; ? = inconclusive; nt = no result given; [ ] = another dose, or the depositor's remark. Sampled rows, rich in hits. Any-hit rate of the full collection: about 10%. Unless noted, calls come from the whole dose curve; as a rule, active = well fitted curve in the direction sought with a large enough effect; inconclusive = small, poorly fitted or top-dose-only effect, or another doubt; inactive = no such curve, though single readings can be large; an effect the other way counts as inactive or inconclusive. Unless noted, % is set by controls: 0 for no effect and ±100 for the full control effect.

SMILES	ALDH1A1 inh	aGal spleen mod	GLA inh pH 4.5	12-hLO inh	HPGD block	PNC assembly inh
CCOC(=O)c1sc(NC(=O)CSc2nnnn2-c2ccc(C)cc2)c(C(=O)OCC)c1C	10%	4%	-4	0%	-9%	-25
COc1ccc(-n2c(SCC(=O)NCC3CCCO3)nc3ccccc32)cc1 (configuration not stated)	?	4%	-4	-2%	10µM*	5
Oc1ccc(/C=N/Nc2ncnc3c2ncn3Cc2ccccc2)cc1O	?	-8%	-2	-14%	25µM*	-29
COc1ccccc1NS(=O)(=O)c1cc(NC(=O)Nc2cccc(C)c2)ccc1N1CCCCC1	?	-12%	-1	0%	?	-4
C=CCN1C(=O)/C(=C\c2cc(Br)c(OCc3ccccn3)c(OC)c2)SC1=S	0.28µM*	-5%	1	nt	nt	nt
CSc1nc(-c2ccc(C)cc2)nc(C(Cl)Cl)n1	14%	-2%	-11	-1%	2%	-106*
O=C(NCCCN1CCN(CCCNC(=O)c2ccc3c(c2)OCO3)CC1)c1ccc2c(c1)OCO2	?	5%	2	-4%	-18%	-3
CC(C)[C@@H](CC(=O)N[C@@H]1CCNC[C@H]1C(=O)N[C@H](CC(=O)N[C@@H](CCC(=O)O)CC(=O)O)Cc1ccccc1)NC(=O)C[C@H](Cc1c[nH]c2ccccc12)NC(=O)[C@@H]1CNCC[C@H]1N	4%	2%	0	1%	-6%	nt
Oc1c(C(c2ccco2)N2CCOCC2)sc2ncnn12 (configuration not stated)	14µM*	9%	-2	1%	-24%	7
Cc1cc(SCC(=O)c2cccs2)nc2ccccc12	?	3%	0	15%	4.5µM*	?
O=[N+]([O-])c1cnc(N2CCCCC2)c([N+](=O)[O-])c1	18µM*	4%	-9	5%	-24%	?
O=C(Nc1cccnc1)c1ccc(COc2ccccc2Cl)o1	-3%	5%	-4	1%	14µM*	-2
Cc1ccccc1/C=N/N1CCN(c2ccccc2)CC1	4%	-4%	-6	-1%	-9%	-22
CC1(C)CC(=O)c2sc(NC(=O)C3COc4ccccc4O3)nc2C1 (configuration not stated)	16µM*	-7%	-10	1%	-17%	?
COc1ccccc1OCc1ccc(C(=O)N2CCOCC2)o1	25µM*	1%	7	2%	-7%	3
O=[N+]([O-])c1cc(-n2cccc2)ccc1N1CCOCC1	-4%	-4%	10	nt	nt	nt
COc1c(Cl)cnn(-c2ccc(C)cc2)c1=O	?	-6%	-12	7%	-13%	0
Cc1nn(C)c(C(=O)NNC(=S)NCC(C)C)c1Cl	4%	-13%	7	0%	-9%	-114*
CCOC(=O)c1sc(NC(=O)CNC(=O)Cn2cnc3sc(C)c(C)c3c2=O)nc1C	1%	8%	2	2%	-7%	-19
CC(C)CC(=O)N(Cc1ccc(F)cc1)C1CCS(=O)(=O)C1 (configuration not stated)	11%	-2%	4	nt	nt	nt
CCn1c(-c2ccccc2)c(C(=O)CCl)c2ccccc21	6.3µM*	-5%	7	nt	nt	nt
c1cnc(N2CC[N+]3(CCCC3)CC2)nc1	5%	4%	1	-7%	-15%	42
O=c1[nH]c(CSc2nc(-c3ccc(F)cc3)cs2)nc2ccccc12	13%	-3%	3	1%	-3%	-116*
Cc1cc(/C=N/NC(N)=S)c(C)n1-c1ccc(Cl)c(Cl)c1	16µM*	-1%	3	?	?	46
Clc1ccc(-c2nnc3sc(-c4ccccn4)nn23)cc1	14%	-9%	2	-7%	-8%	?
SMILES	ALDH1A1 inh	aGal spleen mod	GLA inh pH 4.5	12-hLO inh	HPGD block	PNC assembly inh
CSCCC(NS(=O)(=O)c1ccccc1F)C(=O)OCc1ccccc1Cl (configuration not stated)	16µM*	-5%	-1	0%	-13%	1
COC(=O)C1C2C=CC(C3CC23)C1C(=O)OCC(=O)c1ccc(OC)cc1 (configuration not stated)	6.3µM*	?	5	-1%	28µM*	16
CCc1cccc2c(C(=O)COC(=O)c3nn(C)c(=O)c4ccccc34)c[nH]c12	?	-3%	-5	-4%	?	-109*
O=C(NC1CC2CCCC(C1)N2Cc1ccccc1)C1CCCCC1 (configuration not stated)	6%	-7%	8	nt	nt	nt
O=C(CSC(=S)N1CCCCC1)c1ccccc1	32µM*	-2%	6	nt	nt	nt
FC(F)(F)c1ccccc1Cl	-21%	2%	nt	-4%	-4%	nt
COc1cc2c(cc1OC)C(/C=C/c1ccc(OC)c(OC)c1OC)=NCC2	8%	6%	4	nt	-16%	nt
Cc1ccc(-c2nnc3n2N=C(c2ccccc2Br)CS3)cc1	-6%	1%	-5	-16%	22µM*	-9
CC(C)(C)NC(=O)c1cccc(NC(=O)c2ccco2)c1	6%	1%	-9	-3%	-10%	-100*
NC(N)=NC[C@H](N)C(=O)O	3%[13.5 µM]	nt	nt	4%[11.4 µM]	-9%	nt
CCCCCCCCCCCCCCC[C@H](O)[C@@H](N)CO	7%	-10%	1	2%	-5%	nt
O=C(Nc1ccc2c(c1)CCC2)c1ccc(Br)o1	-9%	5%	-1	8%	-24%	?
O=C(NCc1ccco1)c1cc([N+](=O)[O-])ccc1N1CCOCC1	?	6%	-1	nt	nt	nt
CC1(C)CC(=O)C(CC(=O)Nc2ccc(S(N)(=O)=O)cc2)=C(O)C1	?	9%	-7	4%	-13%	-90*
COC(=O)N/N=C\c1c(C)nn(-c2ccccc2)c1Cl	4%	-6%	4	-1%	-20%	-20
NC(=O)c1ccc(C[C@H](C(=O)O)N2C(=O)c3ccc(C(=O)O)cc3C2=O)cc1	nt	-5%	nt	nt	nt	nt
CCOc1ccc(N2C(=O)CC(NCCNc3ccc(C(=O)c4cccs4)cc3)C2=O)cc1 (configuration not stated)	22µM*	1%	-7	nt	nt	nt
CC(=O)Nc1ccccc1-c1nc2ccc(C(=O)N3CCN(c4ccccc4)CC3)cc2[nH]c1=O	28µM*	7%	5	-4%	?	143
CCN1C(=O)[C@H]2[C@H]3[C@H](O)[C@H](O)C/C(=N/OC[C@@H](O)COCc4ccco4)[C@@H]3CC[C@@H]2C1=O	5%[13.5 µM]	0%[17.5 µM]	nt	nt	nt	nt
O=C(OC(C(=O)NCc1ccc2c(c1)OCO2)c1ccncc1)c1ccc(Cl)nc1 (configuration not stated)	5%	-6%	-1	nt	nt	nt
Fc1ccccc1Nc1n[nH]c(=S)s1	7.1µM*	-3%	2	nt	nt	nt
